From PubChem BioAssay AID2685 (National Center for Advancing Translational Sciences (NCATS), 2010) come the findings set out here.

About 2,100 (0.66%) of roughly 320,000 compounds were called active. About 53% were inconclusive and are not listed. Calls follow the shape of the dose curve; as a rule, active = well fitted inhibition curve with a large enough effect in the signal ratio, with a control signal flat (not every such curve was filed as active); inconclusive = small, poorly fitted or top-dose-only effect, or effect the other way, or a change in a side signal; inactive = flat fitted curve, though single readings scatter; the % refers to the signal ratio. The list comes from a sample in which actives are over-represented; it also holds similar structures and randomly drawn compounds.
Potency is read from the fitted curve at half-maximal effect.

The test in a line: qHTS Assay for Lipid Storage Modulators in Drosophila S3 Cells.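 As to cell number change: cells counted by Cell Tracker Red CMTPX staining in the red channel.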 As to lipid storage change, negative = inhibition: % is scaled to controls: 0 for no effect and ±100 for the full control effect. The settings on record: BODIPY lipid droplet fluorescence, 18-24 h, cells fed with added oleic acid; cell number change: measured here: cell count max response; series mostly up to 46.1 µM; lipid storage change, negative = inhibition: at the top concentration. Put shortly:
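Drosophila S3 cells loaded with oleic acid (400 uM, as added) and compounds at several concentrations; lipid droplets imaged by 488-nm laser-scanning cytometry, 500–530 nm intensity and object ratio to cell channel. Percent activity normalized to 20 uM Triacsin C.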
A general note: qHTS replaces the single test concentration by a dilution series.
With `COC(=O)CN1C(=O)NC2(CCCc3ccccc32)C1=O` (centres undefined), the result was inactive and the cell number change is 1.11%.
On to `Cc1ccc(Cn2c(CN3CCOCC3)nc3c2c(=O)n(C)c(=O)n3C)cc1`, for which the “lipid storage change, negative = inhibition” value was 2.04% (inactive) and the cell number change was found to be 6.6%.
Regarding `CCc1c(C)nc(N)n2c(SCC(=O)NC3CCCCC3)nnc12`, the Potency was 1.3 µM (active) and the cell number change was 19.2%.
As for `Cc1ccc(C(=O)c2oc3nc(C)cc(C)c3c2N)cc1`, the outcome was inactive and the cell number change is -19%.
As for `CCOc1ccc(N(CC(=O)NCC2CCCO2)S(=O)(=O)c2ccc(OC)c(OC)c2)cc1` (centres undefined), the “lipid storage change, negative = inhibition” value was 4.7% (inactive) and the cell number change amounted to 14.4%.
For `CC(=O)Nc1ccc(S(=O)(=O)c2ccc(C)cc2)cc1`, the “lipid storage change, negative = inhibition” value is -24% (inactive) and the cell number change was -22.1%.
For the compound `CCOC(=O)c1ccc(-c2ccc(/C=N/NC(=O)CN(c3ccccc3Br)S(C)(=O)=O)o2)cc1`, the Potency is 9.2 µM (active) and the cell number change was -15.9%.
In the case of `CC(C)(C)C#CCn1c(/C=[N+](\[O-])C2CCCCC2)nc2ccccc21`, the “lipid storage change, negative = inhibition” value is 24% (inactive) and the cell number change was -20.4%.
Consider `Cc1ccc(CNC(=O)[C@H](Cc2ccccc2)NC(=O)c2ccco2)cc1`, for which the “lipid storage change, negative = inhibition” value was 11.7% (inactive) and the cell number change was 9.45%.
On the same counts, the results for `O=[N+]([O-])c1cccc(C(=S)N2CCCC2)c1` are 9.9% (inactive) and 3.41%.
On the same counts, the results for `CCOC(=O)C1CCCN(C(=O)c2ccc3nc(-c4cccc(OC)c4)oc3c2)C1` (centres undefined) are -19.1% (inactive) and 6.9%.
On the same counts, the results for `Nc1nc(-c2ccccc2)cn1/N=C/c1ccccc1` are 18.1% (inactive) and 9.59%.
Regarding `CC(=O)Nc1cccc(NC(=O)c2ccccc2OCc2ccccc2)c1`, the Potency is 0.103 µM (active) and the cell number change was 4.05%.
`Cc1noc(C)c1COc1ccc(C(=O)NNC(=O)c2ccccc2)cc1`: the “lipid storage change, negative = inhibition” value is 12.6% (inactive) and the cell number change came to 2.9%.
On the same counts, the results for `Cc1cc(=O)n2nc(N3CCCC(C(=O)NCc4ccccc4C)C3)sc2n1` (centres undefined) are -13.4% (inactive) and 0.288%.
On the same counts, the results for `COc1cccc(CC(=O)N(CCC2=CCCCC2)c2c(N)n(Cc3ccccc3)c(=O)[nH]c2=O)c1` are 24.1% (inactive) and -11.8%.
On the same counts, the results for `CN1CCS/C1=C\C=C1/SC(=S)N(CC(=O)O)C1=O` are 21.7% (inactive) and 6.49%.
Regarding `CNc1c(NS(=O)(=O)c2ccc(OC)c(Cl)c2)c(=O)oc2ccccc12`, the Potency is 16.4 µM (active) and the cell number change was -27.3%.
As for `O=C1Nc2ccccc2N(O)N1c1cc(-c2cccc(Cl)c2)no1`, the compound was classed as inactive.
Same read-out and setting: with `O=S(=O)(c1ccc(Oc2ccccc2)cc1)N1CCOCC1` the entry was “inactive”.
Take `COC(=O)c1sccc1NC(=O)COc1ccc(F)cc1Cl`: the “lipid storage change, negative = inhibition” value was 16.3% (inactive) and the cell number change is 0.149%.
Turning to `COC(=O)CSc1nnc(CNC(=O)c2ccc(S(=O)(=O)N(C)C)cc2)n1C`, the “lipid storage change, negative = inhibition” value was 4.97% (inactive).
Regarding `COCCNC(=O)c1c(N)n(/N=C/c2ccc(F)cc2)c2nc3ccccc3nc12`, the “lipid storage change, negative = inhibition” value was 3.89% (inactive) and the cell number change is 21.5%.
On the same counts, the results for `O=C(Nc1ccccc1Cl)c1ccccc1` are -0.566% (inactive) and 0.403%.
As to `Oc1ccc(Br)cc1/C=N/N1CCN(Cc2cccc3ccccc23)CC1`, the outcome was inactive and the cell number change was determined as 17%.
Regarding `COc1ccc(C2C(C(=O)N3CCCCC3)CC(=O)N2c2ccc(OC)cc2)cc1` (centres undefined), the “lipid storage change, negative = inhibition” value is 20.1% (inactive) and the cell number change was -20%.
Regarding `O=C(CCCn1c(=O)[nH]c2ccsc2c1=O)N1CCN(c2ccccn2)CC1`, the “lipid storage change, negative = inhibition” value is -23.2% (inactive) and the cell number change turned out to be -2.15%.
`Cc1cc(Br)c2nc3c(c(C(=O)O)c2c1)CCCCC3`: the “lipid storage change, negative = inhibition” value was -4.98% (inactive) and the cell number change is -0.276%.
On the same counts, the results for `CCOC(=O)C1=C(C)NC(=O)NC1c1ccc(OC(C)C(=O)O)c(OC)c1` (centres undefined) are -12.9% (inactive) and 0.405%.
For `Cn1c(/N=C/c2c[nH]c3ccccc23)nc2ccccc21`, the “lipid storage change, negative = inhibition” value was 3.33% (inactive) and the cell number change worked out at -13.5%.
On the same counts, the results for `Cc1cc(/C=C2\SC(=O)N(CC(=O)Nc3ccccc3F)C2=O)c(C)n1C` are -0.336% (inactive) and 1.47%.
On the same counts, the results for `COc1ccc(CCNS(=O)(=O)c2ccc([N+](=O)[O-])cc2)cc1OC` are 23.7% (inactive) and 0.785%.
On the same counts, the results for `COc1cc(NS(=O)(=O)c2ccc(NC(=S)NC(=O)c3ccco3)cc2)nc(OC)n1` are -13.8% (inactive) and -18.5%.
With `Cc1ccc(/C=C/C(=O)Nc2sc(C)c(C)c2C(=O)OC(C)C)o1`, the “lipid storage change, negative = inhibition” value is -0.0019% (inactive) and the cell number change was 0.157%.
For `Cc1[nH]n(-c2ccccc2)c(=O)c1N=Nc1ccc(Cl)cc1`, the Potency was 9.2 µM (active) and the cell number change was -10.2%.
Regarding `CC(Sc1nccn1C)C(=O)Nc1ccc(C(N)=O)cc1` (centres undefined), the cell number change turned out to be 24.6% and the lipid storage change, negative = inhibition was -16.1% [at 0.0737 µM] (inactive).
As to `O=C(CSc1nc2ccccc2o1)Nc1nncs1`, the Potency is 16.4 µM (active) and the cell number change is 24.7%.
Take `COc1ccc(C(=O)Nc2cccc(S(=O)(=O)NC3=NCCCCC3)c2)cc1`: the “lipid storage change, negative = inhibition” value was 10.1% (inactive) and the cell number change was -1.04%.
In the case of `O=[N+]([O-])c1cccc(CN(CCO)Cc2ccccc2)c1`, the Potency was 13 µM (active) and the cell number change turned out to be -9.58%.
In the case of `COc1ccccc1OCCNc1cc(N2CCCCC2)ccc1[N+](=O)[O-]`, the “lipid storage change, negative = inhibition” value is 7.35% (inactive) and the cell number change was 20.1%.
As to `O=C(Nc1c2c(nn1-c1ccccc1)CS(=O)(=O)C2)c1ccc2c(c1)OCO2`, the “lipid storage change, negative = inhibition” value was 17.4% (inactive) and the cell number change stood at -19%.
Regarding `C=C(C)Cn1c(SCC(=O)O)nnc1-c1ccc(C(C)(C)C)cc1`, the Potency was 29.1 µM (active) and the cell number change is -3.69%.
On the same counts, the results for `CCOc1ccccc1C(=O)N/N=C/c1coc2ccc(C)cc2c1=O` are 10.3 µM (active) and -20.2%.
For the compound `O=C1CC(c2ccco2)CC(O)=C1C=Nc1cc(Cl)ccc1Cl` (centres undefined), the “lipid storage change, negative = inhibition” value is 3.89% (inactive) and the cell number change was 10.5%.
On the same counts, the results for `COc1cccc(NC(=O)CCNC(=O)c2ccccc2Cl)c1` are -15.6% (inactive) and -13.1%.
On the same counts, the results for `O=C(c1ccc(NS(=O)(=O)c2cccc([N+](=O)[O-])c2)cc1)N1CCCCCC1` are 18.1% (inactive) and -11.1%.
